Experimental data as given in PubChem BioAssay (NCI).
This is part of a sample that, as a whole, favours compounds with a hit. Of some 83,000 tested, about 20% had one in any assay.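 Interpretation: 100, growth as untreated; towards 0, rising growth inhibition; 0, no net growth; 0 to -100, cell death. Compounds scoring below 10 were considered active.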 A number with no mark means an inactive call. Activity calls are given as the source filed them.

What follows are compounds tested on MDA-MB-468 breast (assay: NCI-60 one-dose screen, 48 h (100 = growth as untreated, 0 = no growth, -100 = all killed)). Conditions: 10 µM unless noted.

| SMILES | growth |
| --- | --- |
| COc1ccc(/C=C(/C(=O)N2CCCC2)c2cc(OC)c(OC)c(OC)c2)cc1N | -4.72% (active) |
| CCCC[C@H](NC(=O)[C@H]1CCCN1C)C(=O)N(C)[C@H](C[C@@H](OC(C)=O)c1nc(C(=O)N[C@@H](Cc2ccccc2)C[C@H](C)C(=O)OCC)cs1)C(C)C | 7.04% (active) |
| CC(=O)ONc1ccc([N+](=O)[O-])c(C(F)(F)F)c1 | 118% |
| C=CC1=C[C@@H]2[C@@H]3O[C@]4(CC[C@H](O4)[C@@H](C)C[C@@H](O)C3=O)C[C@H](O)C3=NCC[C@@]32CC1 | -56% (active) |
| COC(=O)C1OC(Oc2ccc(N(CCCl)CCCl)cc2)C(OC(C)=O)C(OC(C)=O)C1OC(C)=O (stereo not given) | 28.3% |
| CCCCS(=O)(=O)Cl | 104% |
| COC(=O)[C@@H](C)C[C@H](Cc1ccccc1)NC(=O)c1nc([C@@H](C[C@H](C(C)C)N(C)C(=O)[C@@H](NC(=O)[C@H]2CCCCN2C)C(C)C)OC(C)=O)sc1C(C)C | 20.7% |
| COc1cc(/C=C\c2cc(OC)c(OC)c(OC)c2)cc(N/C=C\C(=O)c2ccc(OC(F)(F)F)cc2)c1OC | 27.2% |
| CC(=O)Cc1ccc2c(c1)OCO2 | 103% |
| COc1cc(/C=C/[N+](=O)[O-])cc(Br)c1OC | -34.7% (active) |
| O=C1NC(=O)C(=Cc2cccn2CCCCCn2c3ccccc3c(=O)c3ccccc32)C(=O)N1 | 107% |
| COc1ccc(C2=NN(c3ccccc3)C(c3sc(N(CCCl)CCCl)nc3Cl)C2)cc1 (stereo not given) | 69.3% |
| N#CC(C#N)=C(C#N)C#N | 102% |
| CCOc1c(Cl)cc(CNC(C)C(O)c2ccccc2)cc1OC (stereo not given) | 32.5% |
| C[C@]12CCC(=O)CC1CC[C@@H]1C2CC[C@@]2(C)C1CC[C@@H]2OC(=O)CC[Se][Se]CCC(=O)O[C@H]1CCC2[C@@H]3CCC4CC(=O)CC[C@]4(C)C3CC[C@@]21C (stereo not given in full) | 77.5% |
| C=CC[PH+](c1ccccc1)c1ccccc1.C=CC[PH+](c1ccccc1)c1ccccc1.[Pt+2].[S-]c1ncccn1.[S-]c1ncccn1 | -5.58% (active) |
| CC1=C(SCCC(=O)OCC(=O)NCCC[Te]c2ccccc2)C(=O)c2ccccc2C1=O | 9.39% (active) |
| CC(=O)Nc1ccc(C=C2C(=O)NC(=O)NC2=O)cc1 | 115% |
| CC1COC(=O)C1 (stereo not given) | 106% |
| CCC(C)(C)[C@H](NC(=O)[C@H]1CCCCN1C)C(=O)N(C)[C@H](C[C@@H](OC(C)=O)c1nc(C(=O)N[C@@H](Cc2ccccc2)C[C@H](C)C(=O)O)cs1)C(C)C | 7.54% (active) |
| O=C(O)C1[O][Sb][O]C1C(=O)O (stereo not given) | 95.7% |
| C[C@]12CCC3[C@@H](C[C@@H]4SC(Nc5ccccc5)=N[C@@]45CC(=O)CC[C@]35C)[C@@H]1CCC2=O (stereo not given in full) | -26.8% (active) |
| O=[N+]([O-])c1cc([N+](=O)[O-])c(Nn2c3ccccc3c3ccccc32)c([N+](=O)[O-])c1 | -8.42% (active) |
| CC(C)[C@]12O[C@H]1[C@@H]1O[C@]13[C@]1(O[C@H]1C[C@H]1C4=C(CC[C@@]13C)C(=O)OC4)[C@@H]2OC(=O)OC(C)(C)C | -48.4% (active) |
| O=C1OCCC1Br (stereo not given) | 106% |
